# Source: PubChem
# The list is not random: actives were taken first. Their share in the collection is about 6.2%.
# Gal4-VP16 FLuc: VP16 counterscreen qHTS for inhibitors of ROR gamma transcriptional activity; Drosophila S2 Gal4-VP16 UAS-luciferase, luminescence, 20 h; Potency, µM (doses to about 53.6 µM), for the others: top-dose activity, negative = inhibition, hits mostly inhibitors; actives 3.5% (n = 310,000); AID 2546, 2010;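 also: Gal4-VP16 expression switched on by copper sulfate through the metallothionein promoter; nearly all actives have a fitted effect of over 50% in size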
# RORgamma inh: qHTS for inhibitors of ROR gamma transcriptional activity | actives 5.4% (n = 310,000) | Potency, µM (titrated, usually from 53.6 µM), for the others: at the top dose activity change, negative = inhibition, usual class: inhibitors | Nuclear receptor ROR-gamma (Mus musculus), P51450 | Drosophila S2 Gal4-RORgamma UAS-luciferase reporter, 20 h; also: nearly all actives have a fitted effect of over 60% in size
# Target sequence (P51450 whole entry, looked up, the tested form may be a part): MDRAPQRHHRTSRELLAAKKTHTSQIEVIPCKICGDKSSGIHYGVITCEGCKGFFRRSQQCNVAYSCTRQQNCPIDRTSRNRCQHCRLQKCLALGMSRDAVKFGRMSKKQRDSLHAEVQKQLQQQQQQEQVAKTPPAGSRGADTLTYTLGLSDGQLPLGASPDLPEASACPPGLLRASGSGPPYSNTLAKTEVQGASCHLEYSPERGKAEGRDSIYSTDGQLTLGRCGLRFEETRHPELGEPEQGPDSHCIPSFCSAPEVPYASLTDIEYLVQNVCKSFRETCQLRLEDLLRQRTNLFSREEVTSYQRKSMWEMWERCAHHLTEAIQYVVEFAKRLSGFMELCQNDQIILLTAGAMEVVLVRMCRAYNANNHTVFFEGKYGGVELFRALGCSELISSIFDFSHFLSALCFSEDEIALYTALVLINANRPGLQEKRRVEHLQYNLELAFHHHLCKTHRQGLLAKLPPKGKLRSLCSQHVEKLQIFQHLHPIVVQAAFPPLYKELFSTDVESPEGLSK
#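 Stable Schneider cell line, Gal4 DNA-binding domain fused to ROR gamma, UAS-luciferase. Cmpd 1 hr RT → CuSO4 700 uM final → 20 hr RT → luciferase reagent 10 min → luminescence.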
# Luc counter: Counterscreen for Luciferase (Kinase-Glo TM) Inhibition; Luciferin 4-monooxygenase (Photuris pensylvanica), Q27757; Kinase-Glo luciferase, ATP luminescence, 8 min; Potency, µM (titrated, usually from 38.3 µM), inactives show at the top dose activity change, negative = inhibition, usual class: inhibitors; actives 0.28% (n = 200,000); AID 1379, 2008; also: nearly all actives have a fitted effect of over 60% in size
#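 Recombinant Kinase-Glo luciferase, 10 uM ATP (linear range), luciferin; imidazole pH 7.2 / KCl / MgCl2 / Tween / BSA buffer; 8 min RT; luminescence.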
# Active calls of the source: *; ? = inconclusive; nt = no result shown; ! = not confirmed by another sample; [ ] = another dose, or the depositor's remark. Calls follow the shape of the dose curve; as a rule, active = well fitted curve in the direction sought with a large enough effect; inconclusive = small, poorly fitted or top-dose-only effect, or another doubt; inactive = no such curve, though single readings can be large; an effect the other way counts as inactive or inconclusive. % is scaled to controls: 0 for no effect and ±100 for the full control effect; potency is read from the fitted curve at half-maximal effect.
SMILES,Gal4-VP16 FLuc,RORgamma inh,Luc counter
Fc1cccc(C2NN=C(c3ccccc3)S2)c1 (stereo unspecified),?,?,-26.2%
O=C1Nc2ccc(Br)cc2C1(O)c1ccccc1 (stereo unspecified),3.6%,8.2%,nt
COc1ccc(-c2nc(CN3CCN(Cc4cccc(Cl)c4)CC3)c(C)o2)cc1,?,11.2µM*,nt
COc1ccc(-c2nnc(SCC(=O)Nc3ccccc3OC)o2)cc1,0.4%,-3.3%,0.2%
Fc1cccc(NC(=S)NCc2ccccc2Cl)c1,11.2µM*,7.08µM*,nt
CN(C)C(=O)/C(=C\c1cccc(Oc2ccccc2)c1)NC(=O)c1ccccc1,-7.9%,14.5%,2.4%
Cc1ccc(C(=O)/C=C2\NCC(C)NC2=O)cc1 (stereo unspecified),10µM*,8.91µM*,-4.5%
O=C(CN1C(=O)c2ccccc2S1(=O)=O)c1cccc(Br)c1,-17.5%,?,nt
CCOC(=O)c1c(NC(=O)OC)sc2c1CCC2,1.7%,-0.6%,0.3%
Cc1cccc(OCc2n[nH]c(=S)o2)c1,-9.3%,-37.7%,-2.1%
CCN(CC)CCNc1ncnc2c1sc1nc(N3CCCC3)c3c(c12)CC(C)(C)OC3,?,11.2µM*,-1.5%
Cc1cc(=O)[nH]c(-n2ncc(C#N)c2N)n1,5.4%,?,-0.5%
Cc1ccc(NC2CCCN(C(=O)c3cccc4nccnc34)C2)cc1C (stereo unspecified),-0.2%,-28.8%,nt
O=[N+]([O-])c1cccc(N(CC(O)CN2CCCCC2)S(=O)(=O)c2ccccc2)c1 (stereo unspecified),4.4%,3.3%,nt
O=C(CCn1c(=O)c2cccn2c2cccnc21)N1CCN(c2cccc(Cl)c2)CC1,?,-27.3%,nt
Cc1ccc(-n2ncc3c(NCc4cccnc4)ncnc32)c(C)c1,17.8µM*,?,-2.0%
N#C/C(=C\c1ccc(-c2ccc(F)cc2)o1)C(=O)Nc1nc(-c2cccs2)cs1,1.2%,20.7%,-0.3%
Cc1ccc(NC(=O)CN2C(=O)NC(C)(c3ccc(Cl)cc3)C2=O)cc1 (stereo unspecified),-8.4%,40.3%,nt
O=C(CSc1nnnn1C1CC2CCC1C2)Nc1ccnc2ccccc12 (stereo unspecified),0.0022µM*,?,2.9%
Cc1nnc(SC(C)C(=O)Nc2nccs2)s1 (stereo unspecified),4.2%[10 µM],-14.4%,-0.8%
Cc1ccc(S(=O)(=O)CCC(=O)NCc2ccc(Cl)cc2)cc1,-0.6%,-5.0%,nt
Cc1sc2ncnc(N[C@@H](Cc3ccccc3)C(=O)O)c2c1C,-1.2%,27.1%,nt
O=[N+]([O-])c1cccc(-c2ccc(/C=N/NC(=S)Nc3ccccc3)o2)c1,2.51µM*,0.0891µM*,-1.5%
COc1ccc(/C=N/NC(=O)CSc2ccccc2)cc1OC,?,-4.3%,-1.9%
CC(C)C(=O)Nc1nnc(S(=O)(=O)N(C)c2ccc(Cl)cc2)s1,-7.7%,-3.3%,nt
SMILES,Gal4-VP16 FLuc,RORgamma inh,Luc counter
COc1cc(OC)cc(C(=O)Nc2c(F)cccc2F)c1,-17.5%,?,0.4%
C/C1=C/CC(C)(C)/C=C/C/C(C)=C/CC1,-19.2%,-9.6%,-0.1%
O=[N+]([O-])c1c(NCCCO)cc(N2CCCCCC2)c2nonc12,?,41.7%,nt
Cc1ccc(SC(=O)c2c([N+](=O)[O-])c(C)nn2C)cc1,3.55µM*,3.98µM*,nt
CCS(=O)(=O)N1CCC(C(=O)Nc2cc(C)ccc2O)CC1,-11.2%,14.1%,nt
O=C(O)CCS(=O)(=O)c1nc(-c2cccs2)cc(C(F)(F)F)n1,?,?,-1.4%
COc1ccccc1NC(=S)NNC(=O)c1nn(C)cc1Cl,?,10µM*,0.1%
COc1ccc(NC(=O)c2ccc(C)cc2)cc1,?,-11.1%[1.91 µM],nt
CCN(CC)S(=O)(=O)c1cccc(NC(=O)CNc2cccc(S(=O)(=O)N3CCCC3)c2)c1,0.708µM*,-34.7%,nt
COc1cc(OC)c(OC)cc1/C=N/Nc1nc2ccccc2[nH]1,-2.2%,-30.1%,nt
Cc1cccc(C)c1NC(=S)N/N=C/c1ccc(OCCC(C)C)cc1,2.82µM*,1.58µM*,18.9%
COc1cc(/C=C/c2ccc3cccc([N+](=O)[O-])c3n2)ccc1OCC(=O)O,-18.5%,8.6%,2.1%
CNc1sc(C(=O)c2ccc(F)cc2)c(N)c1-c1nc2ccccc2s1,?,10µM*,0.4%
Cc1[nH]n(-c2nc(-c3ccccc3F)cc(=O)[nH]2)c(=O)c1CCO,-1.5%,10µM*,0.9%
Fc1ccc(NC(=S)N2CCCC2)cc1Cl,-9.5%,?,-0.9%
COc1ccc(Oc2ncc3nc(-c4ccc(OC)cc4)c(=O)n(Cc4cccs4)c3n2)cc1,-1.8%,-28.5%,-0.9%
Cn1cccc1/C=N/NC(=O)c1ccccn1,0.7%,-3.8%,nt
CC(C)Cn1c(CCCNC(=O)c2ccc(F)cc2)nc2ccccc21,2.7%,-11.4%,3.1%
Cc1cc2nc(-c3ccc[nH]c3=O)[nH]c2cc1C,6.31µM*,7.94µM*,nt
Cn1c(=O)c2c(nc(NCCCN3CCOCC3)n2Cc2ccc(Cl)cc2Cl)n(C)c1=O,0.3%,-1.4%,0.0%
O=C(NS(=O)(=O)c1ccccc1)c1cccc(Br)c1,-11.4%,-42.4%,nt
COc1ccc(NC(=S)NC(NC(=O)c2cccc(Cl)c2)C(Cl)(Cl)Cl)c([N+](=O)[O-])c1 (stereo unspecified),?,?,-0.4%
Cc1ccc(-c2cc(=O)c3cc(F)ccc3[nH]2)cc1,-2.5%,15.9%,-1.3%
CN1c2ccccc2C(C)(C)C12C=Nc1c(ccc3ccccc13)O2 (stereo unspecified),20µM*,?,-2.8%
O=C(O)c1ccccc1CSc1ncccc1C(=O)O,2.6%,-8.5%,5.0%
SMILES,Gal4-VP16 FLuc,RORgamma inh,Luc counter
CC(C)C[C@@H](CC(=O)N[C@@H](CCC(=O)O)CC(=O)O)NC(=O)[C@@H]1CNCC[C@H]1NC(=O)C[C@@H](NC(=O)C[C@H](Cc1ccccc1)NC(=O)[C@@H]1CNCC[C@H]1N)C(C)C,2.0%,21.7%,0.8%
C=C(C)CNC(=S)N/N=C/c1ccc(NC(C)=O)cc1,2.7%,?,0.4%
COC(=O)N/N=C/c1cn(CCCOc2ccccc2)c2ccccc12,-19.3%,17.3%,1.8%
CCN(CC(=O)NCc1cccs1)S(=O)(=O)c1ccc(C(C)C)cc1,13.5%,39.2%,4.9%
Cc1cc(=S)c2cccc(C)c2[nH]1,6.0%,-7.7%,-4.8%
O=C(N/N=C/c1c(F)cccc1Cl)c1cc(C2CC2)[nH]n1,?,20.4%,nt
Cc1cc(C)nc(SCc2ccc(C(=O)N/N=C/c3ccncc3)cc2)n1,-1.6%,0.0%,-3.7%
O=C(CNC(=O)C1CCCCC1)Nc1ccc(F)c(Cl)c1,-14.3%,20.5%,-0.5%
CC(=O)OCCN1C(=O)c2c(C)nc3ccc(S(=O)(=O)N4CCOCC4)cc3c2C1=O,5.1%,-4.7%,nt
COc1ccc(C(CC(=O)O)NS(=O)(=O)c2ccc3c(c2)NC(=O)CO3)cc1 (stereo unspecified),1.1%,-7.6%,nt
Clc1ccc(-c2cn3cc(Cl)ccc3n2)cc1,12.6µM*,10µM*,nt
CC(/C=C/c1ccco1)=N\NC(=O)c1cccc(Cl)c1,3.55µM*,3.98µM*,2.1%
CCOC(=O)c1c([N+](=O)[O-])c(C)[nH]c(=O)c1C#N,0.9%,0.6%,nt
CCOC(=O)C1CCCN(C(=S)NC(=O)/C=C/c2ccc(F)cc2)C1 (stereo unspecified),7.08µM*,10µM*,nt
